D1 ag – Allosteric Agonists of the Human D1 Dopamine Receptor: qHTS; HEK293 T-REx D1 cells, calcium flux, agonist mode; activation, % at 2 µM; 360,000 tested, 1% active; AID 504660, 2011; in the data active = activation above about 30%; note: 0% is about no effect
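Inducible HEK293 T-REx D1 cells, force-coupled to calcium signalling, were plated at 4000 cells/well with tetracycline and held overnight at 30 C. After no-wash calcium dye loading, compound-evoked calcium rise over 180 s flagged agonists.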
D1 antag – Antagonist of Human D 1 Dopamine Receptor: qHTS. activity change, negative = inhibition, % at 10 µM. D(1A) dopamine receptor (Homo sapiens), P21728. AID 504652, 2011. HEK293 TREx D1 cells, calcium flux, dopamine EC80; hits give low values. 360,000 tested, 3.2% active; in the data active = activity change below about -30%; note: % is set by controls: 0 for no effect and ±100 for the full control effect
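Allosteric or orthosteric antagonism assessed as attenuation of the calcium response to EC80 dopamine, added 180 s after compound, in induced HEK293 Trex D1 cells loaded with no-wash calcium dye.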
DRD3 agonist – qHTS of D3 Dopamine Receptor Agonist: qHTS. D(3) dopamine receptor (Homo sapiens), P35462. D3R DiscoveRx beta-arrestin cells, luminescence, 90 min. max activation, %. 410,000 tested, 0.58% active; in the data active = max activation above about 30%; note: 0% is about no effect
Target sequence (P35462 whole entry, looked up): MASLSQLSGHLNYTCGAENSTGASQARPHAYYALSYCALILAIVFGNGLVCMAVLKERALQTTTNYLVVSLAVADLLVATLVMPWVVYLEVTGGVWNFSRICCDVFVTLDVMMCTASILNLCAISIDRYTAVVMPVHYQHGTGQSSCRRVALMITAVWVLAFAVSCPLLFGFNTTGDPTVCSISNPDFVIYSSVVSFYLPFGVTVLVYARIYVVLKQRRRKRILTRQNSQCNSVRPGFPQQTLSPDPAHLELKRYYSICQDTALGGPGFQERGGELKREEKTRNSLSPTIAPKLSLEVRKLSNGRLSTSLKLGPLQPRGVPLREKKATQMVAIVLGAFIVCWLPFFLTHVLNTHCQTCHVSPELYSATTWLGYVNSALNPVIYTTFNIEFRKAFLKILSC
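Agonist-mode cell screen: cells plated at 1500/well and incubated overnight at 37 °C, then exposed to library compounds for 90 min at 37 °C. Detection reagent was added for 30–60 min at room temperature, and luminescence was read.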
D1 potentiator – Potentiators of Human D1 Dopamine Receptor: qHTS. D(1A) dopamine receptor (Homo sapiens), P21728. 360,000 tested, 0.036% active. AID 504651, 2011. potentiation, % at 10 µM. HEK293 TREx D1 cells, calcium flux, dopamine EC20 potentiation; in the data active = potentiation above about 30%; note: 0% is about no effect
Chronic BCR inh – qHTS Assay to Find Inhibitors of Chronic Active B-Cell Receptor Signaling; ABC-DLBCL IkBa-CBG/CBR reporter, luminescence ratio, 4 h; Potency, µM (highest dose often 46.1 µM), for inactives: at the highest dose activity change, negative = inhibition, usual class: inhibitors; 340,000 tested, 0.05% active; active = well fitted inhibition curve with a large enough effect in the signal ratio, with a control signal flat, not every such curve was filed as active; inconclusive = small, poorly fitted or top-dose-only effect, or effect the other way, or a change in a side signal; the % refers to the signal ratio;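 note: potency is the fitted concentration of half-maximal effect; plate controls were basal doxycycline-induced cells for no effect and cells given 10 µM MG132 for full effect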
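Compounds up to 46 uM were incubated four hours with TMD8 cells whose green CBG68 luciferase is fused to IkappaBalpha; red CBR luminescence normalised the signal, and concentration-effect curves were fitted to fusion, red and ratio data.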
D3 antag – qHTS of D3 Dopamine Receptor Antagonist: qHTS; D(3) dopamine receptor (Homo sapiens), P35462; D3R cells, DiscoveRx beta-arrestin luminescence, antagonist mode; hits give low values; max response, negative = inhibition, %; 360,000 tested, 2.5% active; AID 652054, 2013; in the data active = max response below about -50%; inconclusive = no clear call, values can overlap the other calls; note: % is set by controls: 0 for no effect and ±100 for the full control effect
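Cells plated overnight at 1500 cells/well, then exposed to library compounds with dopamine controls for 90 minutes at 37 degrees C. DiscoveRx reagent added for 30–60 minutes at room temperature; luminescence read, quantitative HTS format.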
* marks the source's active call; other numbers are inactive results; u = inconclusive; x = no result given; ! = not confirmed by another sample. This is a sample that favours compounds with a hit; in the whole collection about 6% have one here.

SMILES	D1 ag	D1 antag	DRD3 agonist	D1 potentiator	Chronic BCR inh	D3 antag
Cc1cccc(CN2CCN(c3ccccn3)CC2)c1	x	x	25	x	x	u
Fc1ccc(C2=NNC(=NCc3ccccc3)SC2)cc1F	0	-40*	-5	-9	u	-4
CCSc1nsc(NC(=O)Nc2ccccc2Cl)n1	x	x	8	x	x	3
CN(C1=C(NC(=O)c2ccc(Cl)cc2)C(=O)c2ccccc2C1=O)c1ccccc1	6	-5	-21	15	u	-52*
COC(=O)[C@@]12C[C@@H](CC(=O)N3CCCCC3)C(=O)N(CCc3ccc(OC)c(OC)c3)C1=CCC(C)(C)C2	x	x	-1	x	x	-1
CCN1C(=NCCN2CCOCC2)N[C@@H](CCc2ccccc2)C(C(=O)OC)=C1C	1	4	x	3	5%	x
c1cnc2c(c1)ccc1cccnc12	5	0	-14	-8	-14%	-76*
Cc1cc(C)nc(Nc2ncc(O)n2-c2ccc(C)c(C)c2)n1	2	0	-18	11	0%	-20
N#Cc1ccc(C[C@@H](NS(=O)(=O)c2ccc(C(=O)O)cc2)C(=O)O)cc1	2	-35*	x	-5	14%	x
C=CCc1ccccc1OCC(O)CN1CCN(Cc2ccc3c(c2)OCO3)CC1 (configuration not stated)	14	-71*	-7	-10	u	-89*!
COc1ccc(-c2cc(C(F)(F)F)nc(S(=O)(=O)CCCC(=O)Nc3cccc(O)c3)n2)cc1OC	3	4	-22	-6	u	-53*
COc1cc(N)c(Cl)cc1C(=O)NC1CCN(CCCOc2ccc(F)cc2)CC1OC (configuration not stated)	x	x	-22	x	x	x
COc1ccccc1NC(=O)CSC1=Nc2ccccc2C2=NC(Cc3ccccc3)C(=O)N12 (configuration not stated)	4	15	-15	3	x	x
COc1cc(CNc2ncc(-c3ccc(Br)cc3)n2C)cc(OC)c1O	2	-42*	-3	-9	-2%	14
CCOC(=O)c1c(C)[nH]c(C(=O)COC(=O)c2[nH]c(C)c(C(C)=O)c2C)c1C	5	-3	37*	-4	-13%	16
COc1cc(-c2nnc(COC(=O)c3nn(CC(C)C)c(=O)c4ccccc34)o2)cc(OC)c1OC	5	-8	56*	1	-3%	43
COc1ccc(S(=O)(=O)Nc2ccc(CC#N)cc2)cc1	6	-33*	1	-2	-2%	-22
CSc1nc(NCC(C)C)c2c3c(sc2n1)CN(C)CC3	2	12	-11	-3	-10%	-72*
COc1cc(C2CC(=O)Nc3c2c(=O)n(C)c2ncnn32)cc(OC)c1OC (configuration not stated)	-1	-7	-10	-5	x	x
Cc1ccccc1NC(=O)Cn1c(=O)n(Cc2ccccc2)c(=O)c2sc3ccccc3c21	-1	-37*	7	1	x	x
Nn1c(-c2cccc(Br)c2)n[nH]c1=S	0	-5	-15	0	8%	-85*
Cc1cc(Cl)c(OCCOCCN2CCC(C)CC2)c(Br)c1	34*	7	-29	-14	-4%	-56*
COC(=O)c1cccc(NC(=O)CCN2C(=O)NC(C)(C)C2=O)c1	x	x	-9	x	x	-21
CCOC(=O)CN1C(=O)NC(C)(c2ccc(OC(F)F)cc2)C1=O (configuration not stated)	15	-2	10	6	0%	10
CCN(c1ccccc1)S(=O)(=O)c1ccc(-c2cc(C)no2)s1	19	-29	-19	-5	x	x
SMILES	D1 ag	D1 antag	DRD3 agonist	D1 potentiator	Chronic BCR inh	D3 antag
CCSc1nc(C)c(C(C)=O)cc1C#N	1	17	3	-4	u	-15
Cc1cc(N2CCN(c3ccccc3)CC2)nc(-n2nc(C)cc2C)n1	0	22	-25	-4	u	-86*
CC1CN(Cc2c(O)ccc3c(=O)c(-c4ccccc4)coc23)CC(C)O1 (configuration not stated)	1	-14	10	2	-5%	5
Cc1nc2ccc(S(=O)(=O)CCC(=O)Nc3ccc(C)c(C)c3)cc2s1	2	3	3	-2	x	x
CCOC(=O)c1c(C)[nH]c(C(=O)OCc2csc(CC(=O)Nc3ccccc3C)n2)c1C	4	33	36*	7	-10%	8
COc1ccc(NC(=O)c2coc3ccccc23)cc1OC	0	0	-13	-2	-4%	-67*
Cc1cccc(CN2C(=O)N/C(=C/c3ccc(C)s3)C2=O)c1	20	1	-5	-3	u	19
O=c1[nH]c2ccccc2n1C1CCCCC1	4	11	6	0	u	2
COc1ccc(NC(=O)CSc2oc(-c3ccco3)nc2S(=O)(=O)c2ccc(Br)cc2)c(OC)c1	2	6	-28	0	x	x
CCN1CCN(C(=O)Cn2ncc3c4ccccc4n(Cc4c(C)cc(C)cc4C)c3c2=O)CC1	4	10	-20	-1	x	x
N#Cc1cccc(NC(=O)Cn2c3[n+](c4ccc(C(F)(F)F)cc42)CCCCC3)c1	1	-6	-52	-2	2%	-74*
Cc1ccc(NC(=O)c2ccco2)nc1	x	x	-7	x	x	u
CC(=O)c1ccc(N2CCN(S(=O)(=O)c3ccc4c(c3)CC(=O)N4)CC2)cc1	1	15	2	-4	u	-6
CC(NS(=O)(=O)c1ccc(Br)cc1)C(=O)NCc1ccco1 (configuration not stated)	2	20	7	3	0%	-13
CN(C)c1ccc(CN2CCC(C(=O)NC(c3ccc(Cl)cc3)c3cnccn3)CC2)cc1 (configuration not stated)	x	x	-18	x	x	-29
CC(C)(C)n1ncc2c(=O)n(CC(=O)Nc3ccc(Cl)cc3)cnc21	0	9	-14	2	-1%	-54*
COc1ccc(-c2nnc3n2N=C(C)CS3)cc1	2	1	1	-10	5%	-4
O=C(Nc1nccs1)c1ccc(CSc2ccccc2)o1	2	-40*	-5	-7	u	-22

Screening data from PubChem.
